In PubChem BioAssay (Tox21):
The source made the active and inactive calls. A call without a number means that no potency is given here. Unless noted, calls come from the whole dose curve; as a rule, active = well fitted curve in the direction sought with a large enough effect in the repeat runs; inconclusive = weak or mixed curves; inactive = no such curve, though single readings can be large; an effect the other way counts as inactive or inconclusive.

Key:
[1] = qHTS assay for small molecule agonists of the p53 signaling pathway (AID 651631; calls by dose curve; note: nearly all actives have a fitted effect of over 15% in size; note: potency is the fitted concentration of half-maximal effect)
Outline: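 Quantitative high-throughput format: 4,000 p53RE-bla HCT-116 cells/well, 5 h pre-incubation, 16 h compound exposure at 37 °C, 2 h room-temperature substrate step, fluorescence intensity measured.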

[2] = qHTS assay for small molecules that induce genotoxicity in human embryonic kidney cells expressing luciferase-tagged ATAD5 (AID 651632); note: nearly all actives have a fitted effect of over 15% in size; note: potency is the fitted concentration of half-maximal effect
Outline: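 Genotoxicity read-out via ATAD5-luciferase: HEK293T cells, 16 hr compound incubation at 37C, Amplite detection.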

[3] = qHTS assay for small molecule disruptors of the mitochondrial membrane potential - cell viability (AID 720634; calls by dose curve; note: nearly all actives have a fitted effect of over 20% in size; note: potency is the fitted concentration of half-maximal effect)
Outline: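 Human hepatoma HepG2 cells were treated for 1 hr with test chemicals, then given m-MPI dye and CellTiter-Glo. Cell viability reflects luminescence proportional to cellular ATP.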

[4] = qHTS assay for small molecule disruptors of the mitochondrial membrane potential (AID 720635)
Outline: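 Mitochondrial membrane potential tracked with Mito-MPS dye, red aggregates (ex 540/em 590 nm) against green monomers (ex 490/em 535 nm). Compound treatment 1 hr at 37C, dye 30 min in HepG2.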

[5] = qHTS assay to test for compound auto fluorescence at 535 nm (green) in HepG2 cells (AID 720675)
[6] = qHTS assay to test for compound auto fluorescence at 535 nm (green) in HEK293 cells (AID 720680)
[7] = qHTS assay for identifying genotoxic compounds that show differential cytotoxicity against isogenic chicken DT40 cell lines with known DNA damage response pathways - wild type cell line (AID 743012); note: nearly all actives have a fitted effect of over 60% in size; note: potency is the fitted concentration of half-maximal effect
Outline: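 Quantitative HTS on parental DT40 cells: 40 h compound treatment at 37 C/5% CO2, with viability then determined by CellTiter-Glo luminescence. Values serve as the DNA repair-proficient reference for differential cytotoxicity.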

[8] = qHTS assay for identifying genotoxic compounds that show differential cytotoxicity against isogenic chicken DT40 cell lines with known DNA damage response pathways - Rev3 mutant cell line (AID 743014); note: nearly all actives have a fitted effect of over 55% in size; note: potency is the fitted concentration of half-maximal effect
[9] = qHTS assay to identify small molecule antagonists of the thyroid receptor (TR) signaling pathway - cell viability counter screen (AID 743064); note: nearly all actives have a fitted effect of over 50% in size; note: potency is the fitted concentration of half-maximal effect
Outline: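 Compounds were tested on GH3.TRE-Luc cells in the presence of T3 at 1 nM final. Following 23.5 h at 37 °C, cell viability was quantified by CellTiter-Fluor.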

[10] = qHTS assay to identify small molecule antagonists of the thyroid receptor (TR) signaling pathway (AID 743065); note: nearly all actives have a fitted effect of over 55% in size; note: potency is the fitted concentration of half-maximal effect
Outline: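 Antagonism measured as loss of luciferase signal in GH3 cells stably carrying a TRE-luciferase reporter, co-treated with compound and T3 (1 nM final) for 23.5 h at 37 C. Viability was read in the same well by CellTiter-Fluor.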

[11] = tested on: thyroid hormone receptor (rat, GH3 cells); assay: qHTS assay to identify small molecule agonists of the thyroid receptor (TR) signaling pathway (AID 743066; calls by dose curve)
[12] = biological target: Estrogen receptor (Homo sapiens) (UniProt P03372); assay: qHTS assay to identify small molecule antagonists of the estrogen receptor alpha (ER-alpha) signaling pathway (AID 743069; active = well fitted curve in the direction sought with a large enough effect in the signal ratio in the repeat runs, not every such curve was filed as active; inconclusive = weak or mixed curves, or effect the other way; inactive = no such curve, though single readings can be large or run the other way; the % refers to the signal ratio)
Outline: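 ER-alpha-UAS-bla GripTite HEK293 line; 2% charcoal-stripped FBS overnight; plated, 4 hr 37C/5% CO2; cpd in DMSO + 17beta-estradiol, 18 hr 37C; LiveBLAzer B/G FRET substrate 2 hr RT; fluorescence intensity.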

[13] = biological target: Estrogen receptor (Homo sapiens) (UniProt P03372); assay: qHTS assay to identify small molecule agonists of the estrogen receptor alpha (ER-alpha) signaling pathway (AID 743075; calls by dose curve;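 note: HEK293 GripTite cells with ER-alpha and UAS-driven beta-lactamase reporter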; note: potency is the fitted concentration of half-maximal effect)
[14] = biological target: Estrogen receptor (Homo sapiens) (UniProt P03372); assay: qHTS assay to identify small molecule agonists of the estrogen receptor alpha (ER-alpha) signaling pathway using the BG1 cell line (AID 743079); note: nearly all actives have a fitted effect of over 20% in size; note: potency is the fitted concentration of half-maximal effect
[15] = qHTS assay to identify small molecule antagonists of the estrogen receptor alpha (ER-alpha) signaling pathway using the BG1 cell line (AID 743080; calls by dose curve;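 note: BG1 cells stimulated with 17beta-estradiol alongside compound; nearly all actives have a fitted effect of over 25% in size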; note: potency is the fitted concentration of half-maximal effect)
Outline: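 Luciferase inhibition measured with ONE-Glo after 30 min at RT in BG1Luc4E2 cells given test compounds and 17beta-estradiol for 21.5 h at 37 C; CellTiter-Fluor viability read in the same wells beforehand.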

[16] = qHTS assay to identify small molecule antagonists of the estrogen receptor alpha (ER-alpha) signaling pathway using the BG1 cell line - cell viability counter screen (AID 743081);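 note: compound given together with 17beta-estradiol as the ER stimulus; nearly all actives have a fitted effect of over 45% in size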; note: potency is the fitted concentration of half-maximal effect
[17] = biological target: Aryl hydrocarbon receptor (Homo sapiens) (UniProt P35869); assay: qHTS assay to identify small molecule that activate the aryl hydrocarbon receptor (AhR) signaling pathway (AID 743085); note: nearly all actives have a fitted effect of over 15% in size; note: potency is the fitted concentration of half-maximal effect;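 for activation: HG2L7.5c1 human HepG2 liver cells with stably integrated DRE-driven firefly reporter; series mostly up to about 70 µM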
Outline: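 24 h compound exposure, 37C, HepG2-derived HG2L7.5c1 cells with DRE-responsive luciferase. Readouts: fluorescence viability, then luminescence at room temperature after 30 min.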

[18] = qHTS assay for identifying genotoxic compounds that show differential cytotoxicity against isogenic chicken DT40 cell lines with known DNA damage response pathways - Rad54/Ku70 mutant cell line (AID 743015); note: nearly all actives have a fitted effect of over 60% in size; note: potency is the fitted concentration of half-maximal effect
[19] = biological target: Peroxisome proliferator-activated receptor gamma (Homo sapiens) (UniProt P37231); assay: qHTS assay to identify small molecule agonists of the peroxisome proliferator-activated receptor gamma (PPARg) signaling pathway (AID 743094; active = well fitted activation curve with a large enough effect in the signal ratio in the repeat runs, not every such curve was filed as active; inconclusive = weak or mixed curves, or effect the other way; inactive = no such curve, though single readings can be large or run the other way; the % refers to the signal ratio)
Outline: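 Stably transfected HEK293H cells (GeneBLAzer PPARg UAS-bla) were incubated with test substances for 17 h at 37C after a 5 h pre-incubation; beta-lactamase activity was then detected by FRET substrate fluorescence.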

[20] = biological target: Glucocorticoid receptor (Homo sapiens) (UniProt P04150); assay: qHTS assay to identify small molecule agonists of the glucocorticoid receptor (GR) signaling pathway (AID 720691; active = well fitted activation curve with a large enough effect in the signal ratio in the repeat runs, not every such curve was filed as active; inconclusive = weak or mixed curves, or effect the other way; inactive = no such curve, though single readings can be large or run the other way; the % refers to the signal ratio; note: potency is the fitted concentration of half-maximal effect)
Outline: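 Beta-lactamase reporter activity, read as fluorescence intensity, was measured in GR-bla HeLa cells exposed to compounds for 18 h at 37 C and then loaded with LiveBLAzer B/G FRET substrate for 2 h at room temperature.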

Aryl hydrocarbon receptor (Homo sapiens), sequence (P35869 whole entry, looked up): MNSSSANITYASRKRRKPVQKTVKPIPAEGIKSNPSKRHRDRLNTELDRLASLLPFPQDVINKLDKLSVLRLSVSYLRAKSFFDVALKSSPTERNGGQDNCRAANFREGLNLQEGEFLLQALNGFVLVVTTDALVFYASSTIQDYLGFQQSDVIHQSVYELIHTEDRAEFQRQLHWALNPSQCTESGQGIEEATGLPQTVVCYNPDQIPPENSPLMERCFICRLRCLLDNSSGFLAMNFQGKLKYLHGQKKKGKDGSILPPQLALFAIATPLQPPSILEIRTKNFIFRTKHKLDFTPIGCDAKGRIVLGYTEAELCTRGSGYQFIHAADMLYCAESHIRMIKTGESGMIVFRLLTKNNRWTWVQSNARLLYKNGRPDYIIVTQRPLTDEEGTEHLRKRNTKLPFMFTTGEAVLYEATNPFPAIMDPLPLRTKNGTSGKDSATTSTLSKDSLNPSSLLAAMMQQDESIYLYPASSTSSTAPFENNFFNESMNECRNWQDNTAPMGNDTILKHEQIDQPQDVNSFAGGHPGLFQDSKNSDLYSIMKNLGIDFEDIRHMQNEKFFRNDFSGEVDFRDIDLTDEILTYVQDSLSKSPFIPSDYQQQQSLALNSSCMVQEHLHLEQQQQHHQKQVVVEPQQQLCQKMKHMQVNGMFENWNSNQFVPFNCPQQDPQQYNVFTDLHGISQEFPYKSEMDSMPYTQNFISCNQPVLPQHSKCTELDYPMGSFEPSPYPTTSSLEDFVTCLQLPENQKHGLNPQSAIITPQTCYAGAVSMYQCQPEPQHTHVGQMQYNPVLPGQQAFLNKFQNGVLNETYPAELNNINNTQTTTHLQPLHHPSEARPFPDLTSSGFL
Estrogen receptor (Homo sapiens), sequence (P03372 whole entry, looked up): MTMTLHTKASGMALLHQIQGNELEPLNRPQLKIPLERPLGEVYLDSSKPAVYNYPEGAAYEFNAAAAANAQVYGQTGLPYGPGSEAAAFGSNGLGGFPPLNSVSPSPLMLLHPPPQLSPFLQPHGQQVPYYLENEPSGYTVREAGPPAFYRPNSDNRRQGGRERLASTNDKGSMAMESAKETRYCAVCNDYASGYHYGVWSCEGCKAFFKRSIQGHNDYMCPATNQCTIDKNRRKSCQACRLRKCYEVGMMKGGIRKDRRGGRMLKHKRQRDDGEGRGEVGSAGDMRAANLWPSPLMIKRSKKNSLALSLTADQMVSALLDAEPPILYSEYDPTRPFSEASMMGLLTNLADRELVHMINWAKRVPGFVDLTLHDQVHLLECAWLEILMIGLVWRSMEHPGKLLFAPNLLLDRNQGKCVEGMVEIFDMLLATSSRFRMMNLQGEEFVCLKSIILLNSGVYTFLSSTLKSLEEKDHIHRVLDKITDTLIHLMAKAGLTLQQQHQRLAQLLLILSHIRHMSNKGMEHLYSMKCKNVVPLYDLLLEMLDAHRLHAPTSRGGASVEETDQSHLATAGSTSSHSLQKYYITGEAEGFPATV
Glucocorticoid receptor (Homo sapiens), sequence (P04150 whole entry, looked up): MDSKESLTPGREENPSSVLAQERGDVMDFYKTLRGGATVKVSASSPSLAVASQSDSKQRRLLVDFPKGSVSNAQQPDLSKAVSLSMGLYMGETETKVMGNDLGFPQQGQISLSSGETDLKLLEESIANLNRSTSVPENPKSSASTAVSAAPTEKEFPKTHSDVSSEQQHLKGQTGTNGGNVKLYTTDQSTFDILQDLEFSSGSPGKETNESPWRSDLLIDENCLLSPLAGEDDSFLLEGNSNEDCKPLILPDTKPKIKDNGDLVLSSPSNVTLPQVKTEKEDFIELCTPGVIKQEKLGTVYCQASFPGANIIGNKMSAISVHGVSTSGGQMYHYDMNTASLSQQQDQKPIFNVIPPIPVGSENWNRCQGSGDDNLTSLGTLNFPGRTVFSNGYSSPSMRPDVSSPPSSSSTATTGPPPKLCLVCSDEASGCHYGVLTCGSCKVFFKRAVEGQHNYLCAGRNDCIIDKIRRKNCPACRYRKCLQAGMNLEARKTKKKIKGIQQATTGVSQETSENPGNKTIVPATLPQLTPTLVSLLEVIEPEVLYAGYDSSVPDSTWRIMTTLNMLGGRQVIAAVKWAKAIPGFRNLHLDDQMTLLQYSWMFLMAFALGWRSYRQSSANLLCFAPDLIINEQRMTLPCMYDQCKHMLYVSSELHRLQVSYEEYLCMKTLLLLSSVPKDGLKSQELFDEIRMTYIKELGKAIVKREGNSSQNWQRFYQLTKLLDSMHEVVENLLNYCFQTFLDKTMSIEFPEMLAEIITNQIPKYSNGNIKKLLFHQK
Peroxisome proliferator-activated receptor gamma (Homo sapiens), sequence (P37231 whole entry, looked up): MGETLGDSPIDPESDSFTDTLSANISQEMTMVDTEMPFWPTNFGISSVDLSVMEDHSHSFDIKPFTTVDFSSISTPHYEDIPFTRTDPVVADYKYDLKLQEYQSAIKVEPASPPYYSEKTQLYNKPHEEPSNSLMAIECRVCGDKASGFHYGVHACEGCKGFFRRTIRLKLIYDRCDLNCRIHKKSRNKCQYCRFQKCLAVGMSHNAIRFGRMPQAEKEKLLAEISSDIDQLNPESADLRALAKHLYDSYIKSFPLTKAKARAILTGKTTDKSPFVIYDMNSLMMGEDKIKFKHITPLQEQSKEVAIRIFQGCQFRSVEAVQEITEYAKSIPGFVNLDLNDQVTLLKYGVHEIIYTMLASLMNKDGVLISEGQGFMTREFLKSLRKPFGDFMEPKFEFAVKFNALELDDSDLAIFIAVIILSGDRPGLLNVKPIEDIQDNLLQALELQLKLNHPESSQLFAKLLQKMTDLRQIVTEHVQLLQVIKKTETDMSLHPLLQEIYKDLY

Row | SMILES | Potency [1] | Potency [2] | Potency [3] | Potency [4] | Potency [5] | Potency [6] | Potency [7] | Potency [8] | Potency [9] | Potency [10] | Potency [11] | Potency [12] | Potency [13] | Potency [14] | Potency [15] | Potency [16] | Potency [17] | Potency [18] | Potency [19] | Potency [20]
1 | CN[C@]1(c2ccccc2Cl)CCCCC1=O | inactive | inactive | inactive | inactive | inactive | inactive | inactive | inactive | inactive | inactive | inactive | inactive | inactive | inactive | inactive | inactive | inactive |  |  | 
2 | C[C@H]1[C@H]2Cc3ccc(O)cc3[C@]1(C)CCN2CCc1ccccc1 |  | inactive |  |  | inactive | inactive | 6.8 µM (active) | 15.2 µM (active) | 30.4 µM (active) | 27.1 µM (active) | inactive | inactive | inactive | inactive |  |  | 12.1 µM (active) | 17.1 µM (active) |  | 
3 | CCCCNC(C)(C)[P+](=O)O |  | inactive | inactive |  |  | inactive | inactive | inactive | inactive | inactive | inactive | inactive | inactive | inactive | inactive |  | inactive |  | inactive | 
4 | [H+].[H+].[Hg+2].[O-]B([O-])[O-].[c-]1ccccc1 | 1.33 µM (active) |  | 13.3 µM (active) |  | inactive | inactive | 0.266 µM (active) | 0.531 µM (active) | 1.06 µM (active) | 0.596 µM (active) |  |  | 30.1 µM [inconclusive] (active) |  |  | 5.31 µM (active) |  | 0.335 µM (active) |  | 
5 | C[C@@H](Cc1ccccc1)NCCC(c1ccccc1)c1ccccc1 | inactive | inactive | inactive |  | inactive | inactive | 3.59 µM (active) | 5.07 µM (active) | 11.4 µM (active) |  |  | inactive | inactive | inactive | inactive |  | inactive | 7.17 µM (active) |  | 
6 | C=CCC1([C@@H](C)CCC)C(=O)NC(=O)NC1=O |  | inactive | inactive | inactive | inactive | inactive |  |  | inactive | inactive | inactive | inactive | inactive | inactive | inactive | inactive | inactive |  | inactive | inactive
7 | CNC(C)CC1CCCCC1 (centres undefined) | inactive | inactive | inactive |  | inactive |  |  |  | inactive | inactive | inactive | inactive | inactive | inactive | inactive |  | inactive |  | inactive | inactive
8 | CCNC1(c2cccs2)CCCCC1=O (centres undefined) | inactive | inactive | inactive |  |  | inactive | inactive | inactive | inactive | inactive | inactive | inactive | inactive | inactive | inactive | inactive | inactive | inactive | inactive | inactive
9 | CCC1(c2ccccc2)C(=O)NC(=O)N(C)C1=O (centres undefined) | inactive | inactive | inactive |  |  | inactive | inactive | inactive | inactive | inactive | inactive |  |  |  |  | inactive | inactive |  | inactive | 
10 | N#CC1(N2CCCCC2)CCCCC1 |  | inactive | inactive |  |  | inactive | inactive | inactive | inactive | inactive | inactive | inactive | inactive | inactive | inactive | inactive | inactive | inactive | inactive | inactive
11 | CN[C@@H](C)Cc1ccccc1 | inactive | inactive |  |  | inactive | inactive |  | inactive | inactive | inactive | inactive |  |  |  |  | inactive |  |  |  | 
12 | CC(=O)[C@@]1(O)CC[C@H]2[C@@H]3CCC4=CC(=O)CC[C@]4(C)C3(F)[C@@H](O)C[C@@]21C (some centres undefined) |  | inactive | inactive | inactive | inactive | inactive |  |  | inactive | inactive | inactive |  | inactive | inactive |  | inactive | inactive |  | inactive | 0.19 µM [inconclusive] (active)
13 | Cc1nnc2n1-c1sc(Br)cc1C(c1ccccc1Cl)=NC2 |  | 23.7 µM (active) |  |  | inactive | inactive |  | inactive | 21.1 µM (active) | 26.6 µM (active) | inactive |  | inactive |  | 11.9 µM (active) |  |  |  | inactive | inactive
14 | C[C@@H]1[C@H]2Cc3ccc(O)cc3[C@]1(C)CCN2C |  | inactive |  | inactive | inactive | inactive |  |  |  | 50.2 µM (active) | inactive |  |  |  |  | inactive | inactive |  |  | inactive
15 | C=CC[C@]1(O)CC[C@H]2[C@@H]3CCC4=CCCC[C@@H]4[C@H]3CC[C@@]21C |  | inactive | inactive |  | inactive |  | inactive | inactive |  |  |  |  | 0.952 µM [inconclusive] (active) | 0.376 µM (active) |  | inactive | inactive |  | inactive | 
16 | O=C1CN=C(c2ccccc2)c2cc(Cl)ccc2N1 | inactive | inactive | inactive |  | inactive | inactive |  |  | inactive |  | inactive | inactive | inactive | inactive | inactive |  |  |  |  | inactive
17 | CC(C)C[C@H]1C(=O)N2CCC[C@H]2[C@]2(O)O[C@](NC(=O)[C@@H]3C[C@@H]4c5cccc6[nH]cc(c56)C[C@H]4N(C)C3)(C(C)C)C(=O)N12 | inactive | inactive |  |  | inactive |  | 29.8 µM (active) | 23.7 µM (active) | 29.8 µM (active) | 29.8 µM (active) | inactive | inactive | inactive | inactive | inactive |  |  | 29.8 µM (active) |  | 
